# Data published in PubChem BioAssay (NCATS).
# Records with an inconclusive call do not appear. A call without a number means that no potency is given here. Active and inactive are the calls of the source. Unless noted, calls come from the whole dose curve; as a rule, active = well fitted inhibition curve with a large enough effect; inconclusive = small, poorly fitted or top-dose-only effect; inactive = flat fitted curve, though single readings scatter.
# Key:
# [1] = qHTS drug screen for cell cycle checkpoint inhibitors in PARPi-resistant BRCA-mutant ovarian cancer cell lines. (AID 1963452; calls by dose curve); conditions: PEO1/OlaR viability, CellTiter-Glo luminescence, 96 h, stronger effect = lower value
# Summary of the method: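 PEO1, PEO4 and PEO1/OlaR ovarian cancer cells, 600 per well, exposed 96 h at 37C to a dilution series. Viability read by CellTiter-Glo luminescence, normalized to DMSO and empty wells; activity summarized as Z-AUC.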
# [2] = qHTS profiling for inhibitors of Plasmodium falciparum proliferation (AID 504749); note: nearly all actives have a fitted effect of over 60% in size; conditions: P. falciparum in erythrocytes, SYBR Green DNA, 72 h, at 28.7 µM (top of the series)
# Summary of the method: (§1)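 In a 72 h erythrocytic culture (37 C, humidified, 5% CO2) at 2.5% hematocrit and 0.3% starting parasitemia, compounds were tested; SYBR Green I in detergent lysis buffer stained parasite DNA overnight.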
# 3D7 = experiment: as above; conditions: P. falciparum in erythrocytes, SYBR Green DNA, 72 h; series mostly up to 28.7 µM
# Summary of the method: as §1
# 7G8 = experiment: as above; conditions: P. falciparum in erythrocytes, SYBR Green DNA, 72 h; series mostly up to 28.7 µM
# Summary of the method: as §1
# AA1029 = experiment: as above; conditions: P. falciparum in erythrocytes, SYBR Green DNA, 72 h; series mostly up to 28.7 µM
# Summary of the method: as §1
# AS120 = experiment: as above; conditions: P. falciparum in erythrocytes, SYBR Green DNA, 72 h; series mostly up to 28.7 µM
# Summary of the method: as §1
# ATS189 = experiment: as above; conditions: P. falciparum in erythrocytes, SYBR Green DNA, 72 h; series mostly up to 28.7 µM
# Summary of the method: as §1
# ATS95 = experiment: as above; conditions: P. falciparum in erythrocytes, SYBR Green DNA, 72 h; series mostly up to 28.7 µM
# Summary of the method: as §1
# C2A = experiment: as above; conditions: P. falciparum in erythrocytes, SYBR Green DNA, 72 h; series mostly up to 28.7 µM
# Summary of the method: as §1
# CP185 = experiment: as above; conditions: P. falciparum in erythrocytes, SYBR Green DNA, 72 h; series mostly up to 28.7 µM
# Summary of the method: as §1
# CP191 = experiment: as above; conditions: P. falciparum in erythrocytes, SYBR Green DNA, 72 h; series mostly up to 28.7 µM
# Summary of the method: as §1
# CP192 = experiment: as above; conditions: P. falciparum in erythrocytes, SYBR Green DNA, 72 h; series mostly up to 28.7 µM
# Summary of the method: as §1
# CP194 = experiment: as above; conditions: P. falciparum in erythrocytes, SYBR Green DNA, 72 h; series mostly up to 28.7 µM
# Summary of the method: as §1
# CP201 = experiment: as above; conditions: P. falciparum in erythrocytes, SYBR Green DNA, 72 h; series mostly up to 28.7 µM
# Summary of the method: as §1
# CP211 = experiment: as above; conditions: P. falciparum in erythrocytes, SYBR Green DNA, 72 h; series mostly up to 28.7 µM
# Summary of the method: as §1
# CP215 = experiment: as above; conditions: P. falciparum in erythrocytes, SYBR Green DNA, 72 h; series mostly up to 28.7 µM
# Summary of the method: as §1
# CP217 = experiment: as above; conditions: P. falciparum in erythrocytes, SYBR Green DNA, 72 h; series mostly up to 28.7 µM
# Summary of the method: as §1
# CP237 = experiment: as above; conditions: P. falciparum in erythrocytes, SYBR Green DNA, 72 h; series mostly up to 28.7 µM
# Summary of the method: as §1
# CP238 = experiment: as above; conditions: P. falciparum in erythrocytes, SYBR Green DNA, 72 h; series mostly up to 28.7 µM
# Summary of the method: as §1
smiles,measurement,setting,value
O=C(O)[C@H](CC(=O)N1C[C@H]2CCCC[C@H]2C1)Cc1ccccc1,Z-AUC,[1],-0.763 (inactive)
same,Z-AUC,[1]; measured here: PEO1 parental Z-AUC,-0.735
same,Z-AUC,[1]; measured here: PEO4 Z-AUC,-0.83
same,"activity, negative = inhibition",[2]; parasite line A,9.74% (inactive)
same,"activity, negative = inhibition",[2]; parasite line B,2.21% (inactive)
same,Potency,3D7,inactive
same,Potency,7G8,inactive
same,Potency,AA1029,inactive
same,Potency,AS120,inactive
same,Potency,ATS189,inactive
same,Potency,ATS95,inactive
same,Potency,C2A,inactive
same,Potency,CP185,inactive
same,Potency,CP191,inactive
same,Potency,CP192,inactive
same,Potency,CP194,inactive
same,Potency,CP201,inactive
same,Potency,CP211,inactive
same,Potency,CP215,inactive
same,Potency,CP217,inactive
same,Potency,CP237,inactive
same,Potency,CP238,inactive
CC1OC1P(=O)(O)O (stereo not drawn),"activity, negative = inhibition",[2]; parasite line A,-11.9% (inactive)
same,"activity, negative = inhibition",[2]; parasite line B,1.11% (inactive)
same,Potency,3D7,inactive
same,Potency,7G8,inactive
same,Potency,AA1029,inactive
same,Potency,AS120,inactive
same,Potency,ATS189,inactive
same,Potency,ATS95,inactive
same,Potency,C2A,inactive
same,Potency,CP185,inactive
same,Potency,CP191,inactive
same,Potency,CP192,inactive
same,Potency,CP194,inactive
same,Potency,CP201,inactive
same,Potency,CP211,inactive
same,Potency,CP215,inactive
same,Potency,CP217,inactive
same,Potency,CP237,inactive
same,Potency,CP238,inactive
O=C(O)/C=C/C(O)c1ccc(Cl)cc1 (stereo not drawn),"activity, negative = inhibition",[2]; parasite line A,0.108% (inactive)
same,"activity, negative = inhibition",[2]; parasite line B,10.3% (inactive)
same,Potency,3D7,inactive
same,Potency,7G8,inactive
same,Potency,AA1029,inactive
same,Potency,AS120,inactive
same,Potency,ATS189,inactive
same,Potency,ATS95,inactive
same,Potency,C2A,inactive
same,Potency,CP185,inactive
same,Potency,CP191,inactive
same,Potency,CP192,inactive
same,Potency,CP194,inactive
same,Potency,CP201,inactive
same,Potency,CP211,inactive
same,Potency,CP215,inactive
same,Potency,CP217,inactive
same,Potency,CP237,inactive
same,Potency,CP238,inactive
CC1(C)S[C@@H]2[C@H](NC(=O)[C@H](NC(=O)N3CCN(S(C)(=O)=O)C3=O)c3ccccc3)C(=O)N2[C@H]1C(=O)O,"activity, negative = inhibition",[2]; parasite line A,-8.81% (inactive)
same,"activity, negative = inhibition",[2]; parasite line B,-7.98% (inactive)
same,Potency,3D7,inactive
same,Potency,7G8,inactive
same,Potency,AA1029,inactive
same,Potency,AS120,inactive
same,Potency,ATS189,inactive
same,Potency,ATS95,inactive
same,Potency,C2A,inactive
same,Potency,CP185,inactive
same,Potency,CP191,inactive
same,Potency,CP192,inactive
same,Potency,CP194,inactive
same,Potency,CP201,inactive
same,Potency,CP211,inactive
same,Potency,CP215,inactive
same,Potency,CP217,inactive
same,Potency,CP237,inactive
same,Potency,CP238,inactive
Nc1ccc(C(=O)O)c(O)c1,"activity, negative = inhibition",[2]; parasite line A,9.01% (inactive)
same,"activity, negative = inhibition",[2]; parasite line B,-22.6% (inactive)
same,Potency,3D7,inactive
same,Potency,7G8,inactive
same,Potency,AA1029,inactive
same,Potency,AS120,inactive
same,Potency,ATS189,inactive
same,Potency,ATS95,inactive
same,Potency,C2A,inactive
same,Potency,CP185,inactive
same,Potency,CP191,inactive
same,Potency,CP192,inactive
same,Potency,CP194,inactive
same,Potency,CP201,inactive
same,Potency,CP211,inactive
same,Potency,CP215,inactive
same,Potency,CP217,inactive
same,Potency,CP237,inactive
same,Potency,CP238,inactive
